# TDP1 cell noCPT: qHTS for Inhibitors of human tyrosyl-DNA phosphodiesterase 1 (TDP1): qHTS in cells in absence of CPT. DT40 Tdp1-/- hTDP1 cells, no CPT, ATP luminescence, 48 h. Potency, µM (titrated, usually from 46.2 µM), actives largely listed as inhibitors. hit rate 15% among 420,000. AID 686978, 2013; note: nearly all actives have a fitted effect of over 55% in size
#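 No-CPT arm: Tdp1-/-;hTDP1 DT40 cells (400/well) plus compounds, incubated ≥48 hr at 37 °C. Readout CellTiter-Glo luminescence.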
# HT1080 IDH1KD tx: HT-1080 IDH1 knockdown cell toxicity (counter line); HT-1080 IDH1 knockdown viability, ATP luminescence, 48 h; Potency, µM (top dose mostly 46.1 µM), most hits filed as cytotoxic; hit rate 2% among 360,000; AID 686971
#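 In this qHTS, HT-1080 cells depleted of IDH1 are exposed for 48 h at 37 °C to compound titrations. Toxicity is scored from CellTiter-Glo luminescence, with DMSO as full viability and medium alone as none.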
# HT1080NT lethal: kills 2HG-producing HT-1080-NT fibrosarcoma cells; HT-1080-NT fibrosarcoma viability, CellTiter-Glo ATP luminescence, 48 h; Potency, µM (doses to about 46.1 µM), actives largely listed as cytotoxic; hit rate 1.6% among 360,000; AID 686970;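 note: NT is the 2HG producing partner of a matched IDH1 knockdown line; nearly all actives have a fitted effect of over 55% in size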
#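 HT-1080-NT; 750 cells/well; 5% FBS RPMI; 48 h compound, 37 degrees C; CellTiter-Glo luminescence; curve fitting and curve-class assignment.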
# KB-V1 MDR tox: KB-V1 MDR subline cytotoxicity; KB-V1 MDR cells viability, CellTiter-Glo, 72 h; Potency, µM (highest dose often 46.1 µM), hits mostly cytotoxic; hit rate 3.4% among 400,000; note: nearly all actives have a fitted effect of over 60% in size
#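 Luminescent ATP read-out (CellTiter-Glo, 10 min) measures survival of drug-selected KB-V1 MDR cells after 72 h, 37 degrees C compound exposure. Medium: phenol-red-free DMEM, 10% FBS. Values from fitted concentration-response curves.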
# KB-3-1 cytotox: KB-3-1 parental cell cytotoxicity | hit rate 1.4% among 400,000 | KB-3-1 viability, CellTiter-Glo ATP luminescence, 72 h | Potency, µM (highest dose often 46.1 µM), hits mostly cytotoxic; note: nearly all actives have a fitted effect of over 60% in size
#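 Multi-concentration cytotoxicity screen in KB-3-1 cells grown in DMEM lacking phenol red with 10% FBS. After 72 h at 37 °C with compound, ATP-dependent luminescence was recorded.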
# TDP1 cell CPT: growth inhibition of DT40 Tdp1-/-;hTDP1 cells with camptothecin (screen for TDP1 inhibitors); chicken DT40 Tdp1-/-;hTDP1 cells + 20 nM CPT, ATP luminescence, 48 h; Potency, µM (doses to about 46.2 µM), most hits filed as inhibitors; hit rate 12% among 420,000; AID 686979; note: nearly all actives have a fitted effect of over 55% in size
#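 Cell growth measured by CellTiter-Glo luminescence after a minimum 48 h, 37 C compound exposure with 20 nM CPT in Tdp1-knockout DT40 cells stably expressing hTDP1, seeded 400/well; qHTS titration format.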
# A number is an active result; - = inactive; ? = inconclusive; . = no result given; [ ] = another dose, or the depositor's remark. In the library only some 19% were active in any assay of this set; here they are far more common. Calls come from the whole dose curve; as a rule, active = well fitted curve in the direction sought with a large enough effect; inconclusive = small, poorly fitted or top-dose-only effect, or another doubt; inactive = no such curve, though single readings can be large; an effect the other way counts as inactive or inconclusive.
SMILES,TDP1 cell noCPT,HT1080 IDH1KD tx,HT1080NT lethal,KB-V1 MDR tox,KB-3-1 cytotox,TDP1 cell CPT
O=C(NCc1nnnn1-c1ccc(F)cc1)C(=O)c1c[nH]c2ccccc12,?,-,-,-,-,-
CCCCn1c(SCC(=O)Nc2nnc(CC)s2)nc2c1c(=O)n(C)c(=O)n2C,11.6µM,2.82µM,?,20.6µM,-,23.1µM
COc1ccc(NC(=O)c2c(NC(=O)c3ccc(Br)cc3)sc3c2CCCC3)cc1,21µM,.,.,-,?,?
O=C(Cn1c2ccccc2c2nc3n(c(=O)c21)CCS3)Nc1ccccc1,?,-,-,-,-,21µM
CCOc1ccc(NCc2cccn2-c2nnc(N3CCC(C(=O)NCCc4ccc(OC)c(OC)c4)CC3)s2)cc1,10µM,.,.,.,.,?
COc1ccc(CCNC(=O)CCCc2ccccc2)cc1OC,-,-,-,-,-,-
CNC(=O)COC(=O)c1ccccc1C(=O)c1ccc(Cl)c([N+](=O)[O-])c1,?,23.1µM,11.6µM,?,-,?
O=C1CSC(c2cn(-c3ccccc3)nc2-c2ccccc2)N1Cc1ccco1 (stereo unspecified),18µM,?,?,?,?,?
CCCCCCCn1c(=N)n(CC(O)c2ccco2)c2ccccc21 (stereo unspecified),4.6µM,23µM,16µM,?,-,3.7µM
COc1ccc(NC(=O)CN2CCN(CC(=O)Nc3ccccc3OC)CC2)c(OC)c1,-,-,-,-,-,-
Cc1cc(OC(=O)c2ccc(S(=O)(=O)N3CCOCC3)cc2)c([N+](=O)[O-])c(=O)[nH]1,-,-,-,-,-,-
CC(=O)c1ccc(NC(=O)CC(c2cccs2)N2Cc3ccccc3C2=O)cc1 (stereo unspecified),?,.,.,-,-,-
O=C(C1=C(c2ccccc2)C(=O)c2ccccc2C1=O)c1ccccc1,2.9µM,15µM,?,?,?,2.1µM
Cc1ccccc1NC(=O)C1CCN(C(=O)c2cnn(-c3ccccc3)c2-n2cccc2)CC1,16µM,.,.,-,-,?
COc1ccc(NC(=O)C2CC(=O)n3cnnc3S2)cc1 (stereo unspecified),4.6µM,-,-,-,-,2.3µM
CCc1ccccc1NC(=O)c1cc(S(=O)(=O)N2CCCc3ccccc32)ccc1F,18µM,.,.,-,-,16µM
O=C(NN=C(Cc1ccccc1)Cc1ccccc1)C1CC1,-,-,-,-,-,-
O=C1C2C3C=CC(C3)C2C(=O)N1c1cccc(-c2nc3ccccc3o2)c1 (stereo unspecified),-,-,-,-,-,-
Cc1ccc(Cl)cc1N1CCN(C(=O)c2cn(C3CCCCC3)c(=O)c3c2c2ccccc2n3C)CC1,18µM,.,.,-,-,23µM
CCC(CC)c1nnc(NC(=O)c2c(C)nn(Cc3ccccc3Cl)c2C)s1,-,-[9.24 µM],-,?,-,23µM
CC(CC(=O)Nc1ccc(F)cc1)S(=O)(=O)c1cc2c3c(c1)CCN3C(=O)CC2 (stereo unspecified),-,.,.,-,-,-
